The panel holds about 83,000 compounds, 20% with a hit somewhere; the sample as a whole holds those more often.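 A percent growth of 40 corresponds to 60% growth inhibition; 0 means no net growth; -100 means all cells died. Active threshold: below 10.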 Calls of active or inactive are those of the source.
Key:
Experiment in all cases: NCI-60 one-dose screen, 48 h (100 = growth as untreated, 0 = no growth, -100 = all killed)
Conditions in all cases: 10 µM unless noted
[1] = tested on: T-47D breast
[2] = tested on: BT-549 breast
[3] = tested on: MDA-MB-435 melanoma
[4] = tested on: SW-620 colon
[5] = tested on: MCF7 breast
[6] = tested on: HCT-116 colon
[7] = tested on: HCC-2998 colon
[8] = tested on: KM12 colon
[9] = tested on: MDA-MB-468 breast

Measured: growth

COc1c(B(O)O)cc(F)cc1-c1nc2c(F)cc3[nH]ncc3c2c2c1CCCC2
inactive: [1] 33.7% | [3] 31% | [7] 20.1%
active: [2] -62.2% | [4] 0.792% | [5] -2.86% | [6] 4.76% | [8] 7.55% | [9] -11%

CN(C)c1ccc(/C=C/c2n(Cc3ccc4ccccc4c3)c3ccccc3[n+]2Cc2ccc3ccccc3c2)cc1
active: [1] -55.3% | [2] -87.1% | [3] -94.7% | [4] -65.4% | [5] -67.3% | [6] -62.7% | [7] -89.1% | [8] -29.9% | [9] -82.2%

Cc1ccc2nc(NC(=O)Nc3cccc(Cl)c3)sc2c1
inactive: [1] 98.5% | [2] 121% | [3] 105% | [4] 106% | [5] 66.8% | [6] 94.7% | [7] 122% | [8] 98.6% | [9] 93.8%

COc1ccc(NC(=O)Cn2c(/C=C/c3cccc(Br)c3)nc3ccccc3c2=O)cc1
inactive: [2] 56.1% | [3] 67% | [4] 32.2% | [5] 34.2% | [6] 26.2% | [7] 84.5% | [8] 87.7% | [9] 77.6%
active: [1] -16.6%

O=C1c2cccc3c(N4CCN(c5ccccc5)CC4)ccc(c23)C(=O)N1c1cccc(-c2nn(-c3ccccc3)cc2-c2nc3ccccc3s2)c1
inactive: [1] 114% | [2] 126% | [3] 106% | [4] 98% | [5] 81.2% | [6] 101% | [7] 115% | [8] 104% | [9] 96.9%

COc1ccc(NC(=O)NN2C(=O)c3ccccc3N(C)C2c2ccc(OC)cc2)cc1 (configuration not stated)
inactive: [1] 97.1% | [2] 29.9% | [3] 103% | [4] 100% | [5] 94.9% | [6] 59.4% | [7] 113% | [8] 101% | [9] 102%

Cc1cc(Cl)ccc1NC(=O)Nc1ccc(-c2ccc3c(c2)NC(=O)/C3=C\c2ccc[nH]2)cc1
active: [9] -2.85%
inactive: [1] 26.4% | [2] 79.1% | [3] 98.6% | [4] 89.3% | [5] 18.7% | [6] 108% | [7] 118% | [8] 25.8%

N#CC1=C(c2cccs2)Nc2c(c(-c3ccccc3)nn2-c2ccccc2)C12C(=O)Nc1ccccc12 (configuration not stated)
active: [2] -41.8% | [4] 8.74% | [6] 5.53% | [8] 9.03% | [9] -9.71%
inactive: [1] 17.3% | [3] 28.3% | [5] 31.4% | [7] 38.1%

CC(=O)C[n+]1cccc2c3ccccc3ccc21
active: [9] 8.54%
inactive: [1] 77.2% | [2] 107% | [3] 84.6% | [4] 92.3% | [5] 77.7% | [6] 87.4% | [7] 114% | [8] 88.2%

N#Cc1cc(-c2ccnc(Nc3ccc(N4CCN(C5COC5)CC4)cc3)n2)ccc1N1CCCC1
inactive: [1] 91% | [2] 34.1% | [3] 66.9% | [4] 72.7% | [5] 85.8% | [6] 49% | [7] 75.4% | [8] 83.2% | [9] 38.8%

COC(=O)c1ccc(-c2c(-c3ccccc3)c(F)c3oc(C(=O)OC)c(N)c3c2-c2ccccc2)cc1
inactive: [1] 64.5% | [2] 95.7% | [3] 101% | [4] 87.1% | [5] 75.6% | [6] 84.3% | [7] 98.4% | [8] 95.6% | [9] 84%

O=C(CSc1nc2sc3c(c2c(=O)n1-c1ccc(Cl)cc1)CCCC3)NNC(=O)c1ccc(Br)cc1
inactive: [1] 58.5% | [2] 74.5% | [3] 97.3% | [4] 76.1% | [5] 54.1% | [6] 64% | [7] 108% | [8] 96.6% | [9] 69.7%

C=CCSc1nnc(-c2ccc(-c3nc4ccccc4[nH]3)cc2)o1
inactive: [2] 83.5% | [3] 79% | [4] 101% | [5] 72.6% | [6] 74.9% | [7] 97.9% | [8] 82% | [9] 69.3%
active: [1] 4.02%
